We go through ten molecules from PubChem BioAssay (NCATS).

Records with an inconclusive call do not appear. A number with no mark means an inactive call. Calls of active or inactive are those of the source. Calls follow the shape of the dose curve; as a rule, active = well fitted cell-killing curve with a large enough effect; inconclusive = small, poorly fitted or top-dose-only effect; inactive = flat fitted curve, though single readings scatter.
Potency is read from the fitted curve at half-maximal effect.

The nature of one assay: Cellular viability qHTS for adrenocortical cancer (ACC) cell line SW-13 (AID 1963989). Also: nearly all actives have a fitted effect of over 65% in size.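 As to activity (max response): cells grown in serum-free medium with ITS supplement; % is scaled to controls: 0 for no effect and ±100 for the full control effect.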 The note with it: SW-13 ACC cells viability, CellTiter-Glo, 48 h; activity (max response): stronger effect = lower value. In a few lines: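 Here, serum-free SW-13 cultures were dosed up to 46 uM. Following 48 h, ATP-dependent luminescence (CellTiter-Glo) reported viable cells, and logistic modeling produced IC50 values.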
A general note: qHTS replaces the single test concentration by a dilution series.
With `CN(C(Cc1ccc(OS(=O)(=O)c2cccc3cnccc23)cc1)C(=O)N1CCN(c2ccccc2)CC1)S(=O)(=O)c1cccc2cnccc12` (stereo unspecified), the activity (max response) was 5.6%.

As to `C[C@H]1Oc2cc(cnc2N)-c2c(nn(C)c2C#N)CN(C)C(=O)c2ccc(F)cc21`, the activity (max response) was -27%.

`CC(C(C)N1CC(=O)NC(=O)C1)N1CC(=O)NC(=O)C1` (stereo unspecified): the activity (max response) is 12.5%.

For `O=C(O)c1ccc(Nc2ncc3c(n2)-c2ccc(Cl)cc2C(c2c(F)cccc2F)=NC3)cc1`, the activity (max response) is -30%.

Take `Cc1cnc(Nc2ccc(F)cc2Cl)nc1-c1c[nH]c(C(=O)N[C@H](CO)c2cccc(Cl)c2)c1`: the Potency was 20 µM (active).

With `C=C1C(=CC=C2CCC[C@]3(C)[C@@H]([C@H](C)C=C[C@H](C)C(C)C)CC[C@@H]23)C[C@@H](O)C[C@@H]1O`, the activity (max response) is -0.683%.

Consider `O=C(Nc1c(Cl)cncc1Cl)c1ccc(OC(F)F)c(OCC2CC2)c1`, for which the activity (max response) is 5.46%.

A further assay in a line: Cellular viability qHTS for adrenocortical cancer (ACC) cell line NCI-H295R (AID 1963990). Also: nearly all actives have a fitted effect of over 60% in size.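 As to activity change, negative = viability loss: 0% = DMSO only wells and -100% = full killing with cytotoxic reference compound.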 Conditions: CellTiter-Glo ATP luminescence, 48 h; series mostly up to 46.1 µM; activity change, negative = viability loss: at the top concentration. In a few lines: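 Viability of NCI-H295R after 48 h of treatment (final up to 46 uM) measured through cellular ATP luminescence.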
As to `CN(C(Cc1ccc(OS(=O)(=O)c2cccc3cnccc23)cc1)C(=O)N1CCN(c2ccccc2)CC1)S(=O)(=O)c1cccc2cnccc12` (stereo unspecified), the “activity change, negative = viability loss” value is -16.2%.

Regarding `C[C@H]1Oc2cc(cnc2N)-c2c(nn(C)c2C#N)CN(C)C(=O)c2ccc(F)cc21`, the Potency is 17.8 µM (active).

Consider `CC(Cc1ccc(O)c(O)c1)(NN)C(=O)O` (stereo unspecified), for which the “activity change, negative = viability loss” value is -13.5%.

On to `CC(C(C)N1CC(=O)NC(=O)C1)N1CC(=O)NC(=O)C1` (stereo unspecified), for which the “activity change, negative = viability loss” value was -3.26%.

Consider `O=c1oc2cc(O)ccc2s1`, for which the “activity change, negative = viability loss” value was -14.5%.

Turning to `Cc1cnc(Nc2ccc(F)cc2Cl)nc1-c1c[nH]c(C(=O)N[C@H](CO)c2cccc(Cl)c2)c1`, the Potency was 14.1 µM (active).

Turning to `C=C1C(=CC=C2CCC[C@]3(C)[C@@H]([C@H](C)C=C[C@H](C)C(C)C)CC[C@@H]23)C[C@@H](O)C[C@@H]1O`, the “activity change, negative = viability loss” value was -12.5%.

Take `Nc1nc2ccc(OC(F)(F)F)cc2s1`: the Potency is 20 µM (active).

On to `O=C(Nc1c(Cl)cncc1Cl)c1ccc(OC(F)F)c(OCC2CC2)c1`, for which the “activity change, negative = viability loss” value was -5.37%.
